Drawing on article PMC9574860, “Chemical Toolkit for PARK7: Potent, Selective, and High-Throughput” (Journal of Medicinal Chemistry, 2022), this text covers Inhibition % for 131 compounds.

Each structure is given as a SMILES string. The campaign covered roughly 7,900 compounds. About 400 (5.1%) showed an effect of 50% or more. The sample as a whole holds a higher share of strong results than the screen did.

The target in the experiment is Parkinson's disease protein 7 (PARK7/DJ1) (human, UniProt Q99497). As to the kind of experiment: primary screen, percent inhibition; read as competition with a fluorescent probe by fluorescence polarization; higher = more effect of the substance. Conditions: 100 µM. A digest of the protocol: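 Fluorescence-polarization probe displacement (JYQ-107, 20 nM final, 2 h) after 2 h preincubation of PARK7 (0.2 μM final) with each fragment at 100 μM final. Read-out ex/em 480/520 nm; remaining activity derived from FP signal loss relative to reference controls.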
Parkinson's disease protein 7 (PARK7/DJ1), sequence (Q99497 whole entry, looked up, the tested form may be a part): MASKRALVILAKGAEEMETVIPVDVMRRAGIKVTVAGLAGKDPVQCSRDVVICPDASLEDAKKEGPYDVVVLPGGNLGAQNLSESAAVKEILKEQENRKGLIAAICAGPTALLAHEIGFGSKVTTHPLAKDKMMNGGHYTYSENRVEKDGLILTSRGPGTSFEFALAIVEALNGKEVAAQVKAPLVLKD
On to `CC(C)Cc1ccc(C(C)NC(=O)CCl)cc1` (centres unmarked), for which the Inhibition % came out at 9.76%.
Take `Cn1cc(C(=O)CCl)cn1`: the Inhibition % is 77.2%.
In the case of `O=S(=O)(F)c1ccc(S(=O)(=O)Nc2ccncc2F)cc1`, the Inhibition % was 17.6%.
As for `CN(Cc1ccc(OC(F)F)cc1)C(=O)CCl`, the Inhibition % was found to be 51.1%.
As for `Cc1cc(NS(=O)(=O)C=Cc2ccccc2Cl)n(C)n1`, the figure is 8.51%; as for `Nc1ccc2nc(S)ccc2c1`, 67.6%.
On to `CN(C)C(=O)Sc1cnc2nccn2c1`, for which the Inhibition % is recorded as 3.18%.
Take `COc1ncc(B2OC(C)(C)C(C)(C)O2)cn1`: the Inhibition % was 4.41%.
The same measure for `N[C@@H]1CCN(C(=O)C=Cc2cc3ccccc3o2)C1`: 18.2%.
The same measure for `CC(C)c1ccc(CCNC(=O)CCl)cc1`: 22%; for `C=CC(=O)Nc1ccc(Br)cc1`: 6.59%.
The same measure for `O=S(=O)(F)c1ccc(F)cc1`: 2.62%.
Take `COC(=O)c1ccc(Cl)cc1S(=O)(=O)F`: the Inhibition % turned out to be 96.1%.
As for `CN(Cc1ccc(Cl)c(Cl)c1)C(=O)CCl`, the figure is 43.3%; as for `COc1ccc(-c2nc(C#N)c(N3CCCC3)o2)cc1`, 5.17%; as for `C=CC(=O)N1CCC[C@@H]2O[C@H](c3ccccc3)C[C@@H]21` (racemic), 5.3%.
For `O=C(C=Cc1ccccc1)c1ccc(S(=O)(=O)F)cc1`, the Inhibition % stood at 10.9%.
The same measure for `Cc1nonc1C(=O)CCl`: 97.9%; for `Cc1ccc(Cl)c(OCC2CO2)c1` (centres unmarked): 7.81%.
In the case of `C=CC(=O)N1CCOCC1c1cccc(F)c1` (centres unmarked), the Inhibition % was found to be 2.96%.
The same measure for `COc1cccc(NC(=O)CCCl)c1`: 11.2%.
The same measure for `C=CC(=O)N1CCOCC2(CC2)C1`: 33.9%.
As for `O=C(CN1CCSC1=O)NC1CCN2CCCCC12` (centres unmarked), the figure is 10.2%; as for `COc1ccc2[nH]c(CCCCl)nc2n1.Cl`, 23.2%.
On to `O=c1[nH]c(-c2cccc(S(=O)(=O)F)c2)nc2sc3c(c12)CCC3`, for which the Inhibition % is recorded as 88.5%.
`OB(O)C1CCN(Cc2cc3c(cn2)OCCO3)C1` (centres unmarked): the Inhibition % is listed as 21.4%.
As for `CC(C)C1NC(=O)C12CCCCCC2` (centres unmarked), the figure is 9.56%; as for `CCc1ccc(C=CS(=O)(=O)Nc2onc(C)c2C)cc1`, 4.3%.
In the case of `O=C(CCl)N1CCc2sccc2C1`, the Inhibition % turned out to be 83.6%.
As for `COc1ccccc1C(C)N(C)C(=O)CCl` (centres unmarked), the figure is 31.5%; as for `CC(C)(C)OC(=O)c1cc2ccc(B3OC(C)(C)C(C)(C)O3)cc2[nH]1`, 7.8%.
For `N#Cc1nccnc1N1CCC(C(F)(F)F)CC1`, the Inhibition % turned out to be 2.52%.
For the compound `CN(C)C(=O)c1csc(C(=O)CCl)c1`, the Inhibition % is listed as 67.8%.
As to `N#Cc1cc(N2CC(O)CC2c2cccc(F)c2)ccn1` (centres unmarked), the Inhibition % came out at 12.9%.
With `Cc1nc(SC2CC(C)OC2=O)nc(C)c1C` (centres unmarked), the Inhibition % was 3.23%.
As for `N#Cc1cc(C(=O)Nc2ccccc2)c(N)nc1S`, the figure is 1.51%; as for `CN(CC(=O)Nc1cccc(Cl)c1)C(=O)CCl`, 93.8%; as for `CCN(C(=O)CCl)C1CC1`, 5.24%.
The same measure for `N#Cc1ccc(C(=O)O)[nH]1`: 7.43%; for `Cc1cc(NC(=O)CCl)no1`: 3.42%.
With `CCc1nccn1S(=O)(=O)c1cc(C)c(OC)cc1C`, the Inhibition % is 7.23%.
The same measure for `Cc1ccc(C#N)nc1N1CCCOC(C)C1` (centres unmarked): 42.8%.
Take `CN(Cc1cc(Br)cs1)C(=O)CCl`: the Inhibition % came out at 42.9%.
As for `Cc1ccc2cccc(OC(=O)N(C)C)c2n1`, the Inhibition % is reported as 5.34%.
As for `O=C(CCl)Nc1ccc(F)cc1F`, the figure is 23.9%; as for `C=CC(=O)N1CCCCC1c1noc(C2CC2)n1` (centres unmarked), 29.3%.
As to `CN(C)c1ccc(CNC(=O)n2ccnc2)cc1`, the Inhibition % worked out at 97%.
The same measure for `Cc1ccc(C=CS(=O)(=O)NCCC(=O)O)cc1`: 5.97%; for `Cc1csc(N(C(=O)CCl)c2ccccc2)n1`: 87.3%; for `C=CS(=O)(=O)Nc1ccccc1`: 6.78%.
As for `CC(C)c1nc(C#N)cs1`, the figure is 5.66%; as for `NC(=O)C1CCCN(S(=O)(=O)C=Cc2ccccc2)C1` (centres unmarked), 6.58%; as for `Cn1cc(C=CC(=O)N2CCc3ccccc32)cn1`, 3.76%.
The same measure for `Cc1nc2ccccc2nc1S`: 2.7%.
For `C=CC(=O)N1CCOc2ccc(F)cc2C1`, the Inhibition % was determined as 11.2%.
For the compound `CS(=O)(=O)NCCc1ccc(C(=O)CCl)s1`, the Inhibition % was determined as 97.6%.
The same measure for `COc1cc(C)c(C)cc1S(=O)(=O)n1cccn1`: 6.67%; for `C=CC(=O)N1c2cc(OC)ccc2NC(=O)C1C` (centres unmarked): 9.84%; for `COc1ccc(S(=O)(=O)F)cc1C(=O)O`: 20.2%.
On to `Cc1cccc(Oc2ccc(NC(=O)CCl)cc2)c1`, for which the Inhibition % is 81.6%.
As for `O=c1cn[nH]c(S)n1`, the figure is 74.8%; as for `N#Cc1cc(C(=O)NCC2CCc3nccn3C2)c[nH]1` (centres unmarked), 16.5%.
On to `O=C(CCl)N(c1ccccc1)C1CCS(=O)(=O)C1` (centres unmarked), for which the Inhibition % turned out to be 5.5%.
Consider `O=C(CCl)Nc1ccc(C(=O)O)cc1`, for which the Inhibition % is listed as 25.9%.
In the case of `CC(=O)N1CCc2sc(C(=O)CCl)cc2C1`, the Inhibition % is reported as 73.5%.
Consider `C=CC(=O)N1CCSC2(CCC2)CC1`, for which the Inhibition % is listed as 10.9%.
For `Cc1occc1-c1nnc(SC2CCOC2=O)n1C` (centres unmarked), the Inhibition % was found to be 12.4%.
With `C=CC(=O)N1CCC(C(=O)O)(c2ccccc2)CC1`, the Inhibition % was 2.37%.
As for `NS(=O)(=O)c1cccc(NC(=O)CCCl)c1`, the figure is 4.37%.
The same measure for `CCN(C(=O)CCl)C(C)c1ccc(F)cc1` (centres unmarked): 9.9%; for `Cc1nn(-c2ccccc2)c(C)c1NC(=O)CCl`: 6.29%.
Turning to `CCCC(C#N)NS(=O)(=O)c1cccc(S(=O)(=O)F)c1` (centres unmarked), the Inhibition % was determined as 96.8%.
Turning to `COc1ccc2[nH]c(C)c(C(=O)CCl)c2c1`, the Inhibition % was 4.84%.
As for `O=c1oc2cc(OCC3CO3)ccc2c2c1CCC2` (centres unmarked), the figure is 10.6%; as for `Cc1ccccc1OCC1CO1` (centres unmarked), 13.4%; as for `C=CC(=O)N1CC(=O)Nc2ccccc21`, 10%.
The same measure for `O=C(CCl)NCC1Cc2ccccc2O1` (centres unmarked): 26.5%; for `COc1cc(CO)ccc1B1OC(C)(C)C(C)(C)O1`: 4.39%; for `O=C(O)c1nccnc1S`: 83.1%.
With `O=C1NC(=O)C(CCS)N1` (centres unmarked), the Inhibition % is reported as 26.8%.
As for `O=c1c2ccccc2ncn1CCS(=O)(=O)F`, the Inhibition % is reported as 14.1%.
As for `O=C(CCl)Nc1cccc(S(=O)(=O)N2CCCC2)c1`, the figure is 7.91%; as for `N#Cc1ccc(Cl)cc1N1CCC(C2OCCO2)CC1`, 2.51%.
As for `N#Cc1ccc(NCC2CCN(CC(F)(F)F)C2)cn1` (centres unmarked), the figure is 5.73%; as for `O=C(CCl)Nc1cc(Cl)ccc1-n1cncn1`, 11%.
As for `CS(=O)(=O)OC1CCOC(c2ccncc2)C1` (centres unmarked), the Inhibition % came to 7.05%.
As for `CC1(C)OB(c2ccc(C3CCC(=O)N3)cc2)OC1(C)C` (centres unmarked), the figure is 6.79%.
As for `CNC(=O)CNS(=O)(=O)C=Cc1ccccc1`, the figure is 6.07%; as for `COc1ccccc1C(=O)Nc1cccc(S(=O)(=O)F)c1`, 4.59%.
As for `CC1(C)CC(OS(C)(=O)=O)CCO1` (centres unmarked), the figure is 8.17%; as for `C=CC(=O)Nc1cccc2c1CCN(S(C)(=O)=O)C2`, 3.82%.
For `O=C(CCl)Nc1ccc2c(c1)OC1(CCCC1)O2`, the Inhibition % stood at 78.4%.
Consider `O=C(O)Cn1nc(-c2ccc(F)cc2)oc1=O`, for which the Inhibition % came out at 12.4%.
The same measure for `C=CC(=O)Nc1ccc(=O)n(C)c1`: 54.1%.
As to `Cc1cc(C(=O)Cn2cnc(C#N)n2)c(C)s1`, the Inhibition % was found to be 2.94%.
`Cn1ncc(C(=O)CCl)n1`: the Inhibition % is on record as 95.3%.
`CC1(C)OB(c2ccc(S(=O)(=O)NCCO)cc2)OC1(C)C`: the Inhibition % came out at 4.41%.
Regarding `O=C1CN(C(=O)CCl)CCN1`, the Inhibition % was 62.6%.
As for `Cc1cc(I)ccc1NC(=O)CCl`, the figure is 7.36%.
The same measure for `Cl.ClCCc1nc2ccccc2[nH]1`: 3.05%; for `C=CC(=O)N1C[C@H](F)C[C@H]1C(N)=O`: 11.6%; for `Cc1sc(NC(=O)CCl)c(C#N)c1C`: 9.37%.
As for `C=CC(=O)N1CCOC(c2ccc(C(F)(F)F)cc2)C1` (centres unmarked), the Inhibition % came to 1.86%.
The same measure for `CN(Cc1cnn(C)c1)C(=O)CCl.Cl`: 20.6%.
As for `O=S(=O)(F)CCc1ccccc1`, the figure is 4.21%; as for `C=CC(=O)N1CCC(C(=O)N(C)c2ccccc2)C1` (centres unmarked), 9.62%.
The same measure for `CN(Cc1ccsc1)C(=O)CCl`: 37.6%; for `Cc1cc(C)nc(C#N)c1`: 9.14%.
For the compound `N#CCCN(C(=O)CCl)c1cccc(Cl)c1`, the Inhibition % is 29.3%.
The same measure for `C=CC(=O)N1CCN(c2c(F)cccc2OC)CC1`: 12%; for `Cc1ccc(C)c(Cn2cnc(C#N)n2)c1`: 2.61%.
The same measure for `Cc1c(NC(=O)CCl)cccc1[N+](=O)[O-]`: 8.38%; for `O=C(Cc1ccc2c(c1)COC2)Nc1cccc(S(=O)(=O)F)c1`: 97.6%; for `Cl.ClCCN1CC2CCC(C1)O2`: 3.05%.
As for `Cc1ccc(C=C(C#N)S(C)(=O)=O)s1`, the figure is 6.48%.
For `O=C(Nc1ccccc1)c1cccnc1S`, the Inhibition % is given as 3.52%.
In the case of `CN(Cc1ccco1)C(=O)CCl`, the Inhibition % is given as 53%.
In the case of `CN1Cc2cc(C(=O)CCl)ccc2NC1=O`, the Inhibition % was 11.5%.
For the compound `Cc1ccccc1CCNC(=O)CCl`, the Inhibition % turned out to be 8.29%.
As for `COCCCS(=O)(=O)N1CCC(Cl)CC1`, the figure is 7.37%.
In the case of `CNC(=O)Cn1nc(-c2ccc(F)cc2)oc1=O`, the Inhibition % is 16.9%.
Turning to `COc1cc2c(cc1NC(=O)CCl)oc1ccccc12`, the Inhibition % came to 4.67%.
For `O=C(O)CC1OB(O)c2ccccc21` (centres unmarked), the Inhibition % was found to be 0.686%.
With `N#Cc1ccc(N2CC(O)CC2c2cccc(F)c2)cn1` (centres unmarked), the Inhibition % came out at 3.63%.
As for `Cl.O=C(CCl)N1CCN(c2cccc(Cl)c2)CC1`, the figure is 44.3%; as for `CC1(C)OB(c2ccc(F)cc2[N+](=O)[O-])OC1(C)C`, 3.67%.
As for `COc1nc(C#N)sc1C`, the figure is 2.94%; as for `O=C(NNS(=O)(=O)c1cccc(S(=O)(=O)F)c1)C1CCC1`, 99.9%; as for `CC1(C)OB(c2cccc3scnc23)OC1(C)C`, 3.85%.
Turning to `CCC(=O)N1CCc2cc(C(=O)CCl)ccc21`, the Inhibition % was 3.43%.
As for `O=S(=O)(F)c1ccc(S(=O)(=O)Nc2nccs2)cc1`, the Inhibition % is 64%.
